Structures are written as SMILES. The source made the active and inactive calls.

The nature of experiment [1]: small molecules captured by biotinylated probe aFSTL3 – biochemical, small-molecule microarray, fluorescence 635/667, stem cell growth factor project, primary screen (AID 1064).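 Further: measures binding of the biotinylated anti-FSTL3 antibody to printed compounds.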 To be noted: higher = more signal.
Experiment [2] is described as follows: binders from COS7 lysate, DM2A8 probe, primary screen, torsin A project, cell lysate, small-molecule microarray, fluorescence 635/667 (AID 1065). Conditions: higher = more signal, COS7 lysate expressing mutant human TOR1A.
Experiment [3] is described as follows: small molecules captured by biotinylated probe aFGF2 – biochemical, small-molecule microarray, fluorescence 635/667, stem cell growth factor project, primary screen (AID 1067).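 Further: measures binding of biotinylated aFGF2 protein to printed compounds on slides; z-score merges feature fluorescence and signal-to-noise across triplicate slides.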 To be noted: higher = more signal.
Experiment [4] is described as follows: small molecules captured by biotinylated probe aFGF10 – biochemical, small-molecule microarray, fluorescence 635/667, stem cell growth factor project, primary screen (AID 1071).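 Further: score merges 667 nm spot intensity and signal to noise from triplicate slides.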 Conditions: higher = more signal.
Experiment [5] has as its target Neurogenic locus notch homolog protein 2 (Homo sapiens) (UniProt Q04721). Briefly: small molecules binding Notch2 protein – biochemical, small-molecule microarray, 635 nm fluorescence, stem cell growth factors, primary screen (AID 1073). To be noted: higher = more signal.
Experiment [6] addresses Pro-neuregulin-1, membrane-bound isoform (Homo sapiens) (UniProt Q02297). Put plainly: small molecules binding neuregulin-1 protein – biochemical, small-molecule microarray, fluorescence 635/667, psychiatric disease protein project, primary screen (AID 1075).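 Further: score combines 667 nm spot fluorescence with signal to noise.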 Conditions: NRG1 binding, 635 nm fluorescence, higher = more signal.
Experiment [7] concerns Neuregulin-1 EGF-like domain. Put plainly: small molecules binding NRG1 EGF domain – biochemical, small-molecule microarray, 635 nm fluorescence, primary screen (AID 1081).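 Further: binding of the protein to compounds printed on small-molecule microarray slides.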 Conditions: higher = more signal.
Experiment [8] is described as follows: FRG1 expression reporter modulators in myotubes – cell-based, C2C12 myotubes, firefly/Renilla luciferase, luminescence, FRG1 inhibition for FSHD, primary screen (AID 1084). To be noted: FRG1 promoter luciferase, higher = more signal, called active from +8 up or from −8 down.
Experiment [9] is described as follows: small molecules captured by biotinylated probe aFST – biochemical, small-molecule microarray, fluorescence 635/667, stem cell growth factor project, primary screen (AID 1086).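 Further: score merges 667 nm fluorescence with signal-to-noise of each printed compound spot.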 To be noted: higher = more signal.
Experiment [10] is described as follows: binders of probe aHhip on microarray, primary screen, stem cell growth factor project, biochemical, small-molecule microarray, fluorescence 635/667 (AID 1087).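 Further: score merges spot fluorescence at 667nm with spot signal to noise ratio.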 Conditions: higher = more signal.
For experiment [11], the system named is PRMT1 (protein arginine N-methyltransferase 1). Briefly: small molecules binding arginine methyltransferase PRMT1 – biochemical, small-molecule microarray, 635 nm fluorescence, primary screen (AID 1088).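 Further: binding of Prmt1 protein to compounds spotted on small-molecule microarray slides.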 Conditions: higher = more signal.
Experiment [12] can be described thus: growth effects on S. cerevisiae YJM789 – YJM789 clinical isolate, OD600, 24 h, basal, primary screen (AID 1089).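 Further: growth of clinical yeast isolate S. cerevisiae YJM 789 seeded 1000 cells per well; test concentration not given here.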 Conditions: higher = more signal, called active from +8 up or from −8 down.
Experiment [13] in a line: S. pombe growth modifiers, basal conditions – strain 972, OD600, 24 h, no modulator, primary screen (AID 1090).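 Further: basal condition with compound alone and no growth modifier present; test concentration not given here.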 Conditions: S. pombe 972 growth, higher = more signal, called active from +8 up or from −8 down.
The nature of experiment [14]: budding yeast growth modifiers under rapamycin – strain BY4716, OD600, 96 h, primary screen (AID 1091). Further: test concentration not given here. Conditions: S. cerevisiae BY4716 + rapamycin, higher = more signal, called active from +8 up or from −8 down.
Experiment [15] deals with Torsin-1A-interacting protein 2 (Homo sapiens) (UniProt Q8NFQ8). Briefly: small molecules binding lysate-expressed LULL1 – cell lysate, human LULL1 lysate, 635/667 nm fluorescence, primary screen (AID 1092).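 Further: score merges per-feature 667 nm fluorescence with signal-to-noise.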 Conditions: small-molecule microarray, hLULL1 lysate binding, 635 nm fluorescence; higher = more signal.
Torsin-1A-interacting protein 2 (Homo sapiens), sequence (Q8NFQ8 whole entry, looked up): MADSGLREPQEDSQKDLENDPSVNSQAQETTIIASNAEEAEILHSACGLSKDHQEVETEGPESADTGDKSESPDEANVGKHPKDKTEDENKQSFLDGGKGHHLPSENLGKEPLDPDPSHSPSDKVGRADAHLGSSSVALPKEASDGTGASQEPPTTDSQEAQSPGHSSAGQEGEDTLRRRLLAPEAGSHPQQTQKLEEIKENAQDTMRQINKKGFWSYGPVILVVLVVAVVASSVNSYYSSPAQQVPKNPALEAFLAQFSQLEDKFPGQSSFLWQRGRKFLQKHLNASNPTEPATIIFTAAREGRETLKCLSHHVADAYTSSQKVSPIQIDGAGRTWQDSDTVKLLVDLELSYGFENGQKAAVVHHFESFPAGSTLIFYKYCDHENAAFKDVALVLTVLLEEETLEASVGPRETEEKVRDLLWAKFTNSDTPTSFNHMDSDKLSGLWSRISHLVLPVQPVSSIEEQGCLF
Experiment [16] is described as follows: optical density change of DRC41 E. coli – strain DRC41, OD650, 24 h, E. coli filamentation project, primary screen (AID 1093).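 Further: MC1000 strain lacking acrAB efflux and sulA so SOS filamentation is blocked; test concentration not given here.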 Conditions: E. coli DRC41 growth, higher = more signal, called active from +8 up or from −8 down.
Experiment [17] can be described thus: probe aLefty2 binding to arrayed compounds – biochemical, biotinylated probe, 635/667 nm fluorescence, primary screen (AID 1094).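 Further: score merges spot fluorescence near 667 nm with spot signal-to-noise ratio.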 Conditions: small-molecule microarray, higher = more signal.
Experiment [18] deals with Noggin (protein binding on small-molecule microarray). Put plainly: small molecules binding Noggin protein – biochemical, 635/667 nm fluorescence, primary screen (AID 1095).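 Further: score merges 667 nm feature fluorescence with signal to noise over triplicate slides.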 Conditions: 635 nm fluorescence, higher = more signal.
Experiment [19] concerns the target Neurogenic locus notch homolog protein 3 (Homo sapiens) (UniProt Q9UM47). Put plainly: small molecules binding NOTCH3 protein – biochemical, 635/667 nm fluorescence, primary screen (AID 1096). To be noted: small-molecule microarray, 635 nm fluorescence, higher = more signal.
A short description of experiment [20]: probe aEGFR binding to arrayed compounds – biochemical, biotinylated probe, 635/667 nm fluorescence, primary screen (AID 1097).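 Further: probe is a biotinylated anti-EGFR antibody binding compounds printed on slides; score combines fluorescence near 667 nm and signal to noise of each spot.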 To be noted: small-molecule microarray, higher = more signal.

Neurogenic locus notch homolog protein 3 (Homo sapiens), sequence (Q9UM47 whole entry, looked up): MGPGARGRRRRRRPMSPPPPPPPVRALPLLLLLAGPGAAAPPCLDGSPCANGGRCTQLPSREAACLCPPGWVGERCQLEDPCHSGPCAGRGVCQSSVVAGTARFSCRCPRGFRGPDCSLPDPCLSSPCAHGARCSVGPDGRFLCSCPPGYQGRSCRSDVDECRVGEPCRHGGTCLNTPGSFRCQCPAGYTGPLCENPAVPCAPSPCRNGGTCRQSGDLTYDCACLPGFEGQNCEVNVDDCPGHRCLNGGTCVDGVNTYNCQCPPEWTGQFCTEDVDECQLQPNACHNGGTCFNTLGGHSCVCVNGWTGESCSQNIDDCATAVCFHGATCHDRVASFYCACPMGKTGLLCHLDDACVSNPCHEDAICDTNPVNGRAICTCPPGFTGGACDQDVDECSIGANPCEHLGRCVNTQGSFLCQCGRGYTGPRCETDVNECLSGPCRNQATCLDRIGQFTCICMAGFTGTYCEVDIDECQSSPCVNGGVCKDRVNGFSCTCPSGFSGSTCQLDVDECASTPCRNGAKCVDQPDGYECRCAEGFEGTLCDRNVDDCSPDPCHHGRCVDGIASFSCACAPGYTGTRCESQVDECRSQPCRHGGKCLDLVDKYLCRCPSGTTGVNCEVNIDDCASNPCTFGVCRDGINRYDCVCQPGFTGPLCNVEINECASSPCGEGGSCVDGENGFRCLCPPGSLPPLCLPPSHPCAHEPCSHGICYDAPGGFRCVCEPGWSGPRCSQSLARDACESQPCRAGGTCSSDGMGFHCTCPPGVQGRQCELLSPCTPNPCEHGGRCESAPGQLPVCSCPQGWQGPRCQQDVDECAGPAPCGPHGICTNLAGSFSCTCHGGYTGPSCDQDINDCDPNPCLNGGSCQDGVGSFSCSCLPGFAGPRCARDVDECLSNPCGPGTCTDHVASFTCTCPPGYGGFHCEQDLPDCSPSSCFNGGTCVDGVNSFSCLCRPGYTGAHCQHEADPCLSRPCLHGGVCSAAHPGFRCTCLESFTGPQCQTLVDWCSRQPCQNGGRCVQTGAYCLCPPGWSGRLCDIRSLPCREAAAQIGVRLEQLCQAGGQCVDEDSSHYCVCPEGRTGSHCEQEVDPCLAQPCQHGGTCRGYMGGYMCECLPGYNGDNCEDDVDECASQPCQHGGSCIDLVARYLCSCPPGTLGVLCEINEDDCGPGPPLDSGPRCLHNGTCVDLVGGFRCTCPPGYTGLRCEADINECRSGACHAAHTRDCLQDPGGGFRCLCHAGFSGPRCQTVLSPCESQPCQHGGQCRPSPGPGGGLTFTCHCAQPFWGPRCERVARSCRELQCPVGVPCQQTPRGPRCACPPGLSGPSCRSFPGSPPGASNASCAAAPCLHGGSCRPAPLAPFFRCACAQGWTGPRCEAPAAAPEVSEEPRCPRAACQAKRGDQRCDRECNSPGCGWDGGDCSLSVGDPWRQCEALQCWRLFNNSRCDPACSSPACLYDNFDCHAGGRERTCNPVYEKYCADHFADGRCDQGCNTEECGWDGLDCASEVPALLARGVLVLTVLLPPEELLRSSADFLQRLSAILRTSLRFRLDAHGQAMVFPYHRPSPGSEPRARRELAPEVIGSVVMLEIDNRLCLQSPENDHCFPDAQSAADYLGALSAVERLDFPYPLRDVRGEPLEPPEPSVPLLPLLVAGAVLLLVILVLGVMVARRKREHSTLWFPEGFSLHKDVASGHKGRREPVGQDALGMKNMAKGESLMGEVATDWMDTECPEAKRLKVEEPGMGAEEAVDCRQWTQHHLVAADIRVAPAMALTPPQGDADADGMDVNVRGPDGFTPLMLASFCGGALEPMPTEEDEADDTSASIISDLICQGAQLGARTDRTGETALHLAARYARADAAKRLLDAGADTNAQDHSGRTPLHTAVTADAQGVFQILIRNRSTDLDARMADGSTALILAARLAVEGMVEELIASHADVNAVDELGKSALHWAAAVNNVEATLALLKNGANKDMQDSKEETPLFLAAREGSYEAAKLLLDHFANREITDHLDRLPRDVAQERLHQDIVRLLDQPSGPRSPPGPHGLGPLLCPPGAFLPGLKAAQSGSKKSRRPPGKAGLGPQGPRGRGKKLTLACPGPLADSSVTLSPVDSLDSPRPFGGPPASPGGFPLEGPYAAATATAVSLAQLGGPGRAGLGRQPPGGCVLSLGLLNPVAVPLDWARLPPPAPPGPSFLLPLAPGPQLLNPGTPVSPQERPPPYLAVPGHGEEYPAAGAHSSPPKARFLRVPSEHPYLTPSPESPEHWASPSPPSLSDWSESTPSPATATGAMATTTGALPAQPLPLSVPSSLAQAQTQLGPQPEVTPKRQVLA
Pro-neuregulin-1, membrane-bound isoform (Homo sapiens), sequence (Q02297 whole entry, looked up, the tested form may be a part, canonical isoform): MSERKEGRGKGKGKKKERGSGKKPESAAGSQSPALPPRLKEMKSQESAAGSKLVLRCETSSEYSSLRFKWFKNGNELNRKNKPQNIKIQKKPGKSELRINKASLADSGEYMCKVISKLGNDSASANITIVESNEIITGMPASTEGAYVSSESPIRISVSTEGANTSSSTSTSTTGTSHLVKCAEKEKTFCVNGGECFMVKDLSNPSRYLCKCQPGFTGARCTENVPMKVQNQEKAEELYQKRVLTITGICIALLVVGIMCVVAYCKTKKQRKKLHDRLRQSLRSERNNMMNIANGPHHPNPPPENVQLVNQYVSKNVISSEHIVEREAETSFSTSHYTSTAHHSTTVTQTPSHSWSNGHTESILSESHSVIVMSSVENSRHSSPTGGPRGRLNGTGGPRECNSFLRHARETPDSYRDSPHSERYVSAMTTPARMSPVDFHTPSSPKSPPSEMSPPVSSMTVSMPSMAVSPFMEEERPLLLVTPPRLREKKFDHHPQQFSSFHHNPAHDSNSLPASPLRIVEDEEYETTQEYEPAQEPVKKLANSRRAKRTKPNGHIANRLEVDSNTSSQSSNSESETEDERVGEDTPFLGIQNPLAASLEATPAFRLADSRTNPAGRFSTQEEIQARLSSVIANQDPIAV

Regarding `C=CCC(OC(C)=O)[C@@H]1[C@@H](N(Cc2ccc(-c3cccc(C(F)(F)F)c3)o2)C(=O)Cc2ccc(F)cc2)c2cc(OCCCO)ccc2N1C(=O)Cc1ccc(OC)cc1` (stereo not given in full), the composite z-score in experiment [1] is -0.0361; in experiment [2] it was -0.162; in [3], -0.0971; in experiment [4] it was 0.318; in experiment [5], -0.944; in [6], -0.14. For the same molecule, the composite z-score was -0.751 in experiment [7]; -0.26 in [9]; -0.164 in [10]; -2.39 in experiment [11]; -2.02 in experiment [15]; 0.454 in [17]. The results for the composite z-score in [18], in [19] and in experiment [20] were -0.137, -1.08 and -0.195, respectively. Also, the z-score in experiment [8] was -0.373 (inactive); in experiment [12], -0.973 (inactive); in experiment [13], 0.0138 (inactive); in [14], -0.982 (inactive); in experiment [16] it was -0.0261 (inactive).
With `CCOC(=O)C[C@H]1[C@H](OC(=O)c2ccc(C(=O)c3ccccc3)cc2)[C@@H](NC(=O)c2ccc(-c3ccccc3)cc2)c2cc(OCCCO)ccc2N1C(=O)c1ccccc1`, the composite z-score in [1] was -0.57; in [2] it was -0.264; in [3], -0.212; in experiment [4], 0.577; in experiment [5] it was 0.639; in [6] it was 0.771. Further, the composite z-score in [7] was 0.744; in experiment [9] it was 0.319; in experiment [10] it was -0.164; in [11], 1.36; in [15], 1.45; in [17] it was -0.221. Further, the figures for the composite z-score in experiment [18], in experiment [19] and in [20] were 0.421, 1.03 and 0.0911, respectively. Besides, the z-score in experiment [8] is 0.805 (inactive); in experiment [12] it was -0.575 (inactive); in experiment [13], -0.34 (inactive); in experiment [14] it was -0.169 (inactive); in experiment [16] it was -0.83 (inactive).
Consider `O=C(NCc1ccccc1)[C@@]1(CCS(=O)(=O)c2ccccc2)N=C(c2ccc(OCCCO)cc2)O[C@H]1c1ccccc1`, for which the composite z-score is -0.0744 in [1]; 0.345 in experiment [2]; 0.115 in [3]; 0.488 in [4]; 1.56 in experiment [5]; 1.82 in experiment [6]. The composite z-score in [7] was 1.19; in experiment [9], 1.6; in experiment [10], 0.0274; in experiment [11] it was 1.56; in experiment [15], 3.56; in experiment [17] it was 0.215. The composite z-score in experiment [18] worked out at 0.878; in experiment [19], 1.06; in experiment [20], 0.116. For the same molecule, the z-score in experiment [8] was -2.73 (inactive); in experiment [12] it was 1.72 (inactive); in experiment [13], -0.129 (inactive); in experiment [14] it was 34.4 (active); in experiment [16], 0.988 (inactive).
Regarding `[N-]=[N+]=NCc1ccccc1C[C@]1(C(=O)O)N=C(c2ccc(OCCCO)cc2)O[C@H]1c1ccccc1N=[N+]=[N-]`, the composite z-score was -0.146 in experiment [1]; 0.268 in experiment [2]; -0.0004 in experiment [3]; 0.833 in [4]; 1.52 in experiment [5]; 1.78 in [6]. Moreover, the composite z-score is 1.25 in experiment [7]; 0.921 in experiment [9]; 0.138 in experiment [10]; 1.56 in [11]; 3.21 in experiment [15]; -0.128 in experiment [17]. Besides, the values for the composite z-score in experiment [18], in [19] and in [20] were 0.435, 1.14 and 0.012, respectively. For the same molecule, the z-score in experiment [8] is -1.47 (inactive); in experiment [12] it was 0.869 (inactive); in [13], -0.742 (inactive); in [14], 0.924 (inactive); in experiment [16] it was 0.644 (inactive).
Take `CCOC(=O)[C@H]1CC=C2CC1C(=O)N1CCC[C@@H]1[C@@H]2O[Si](C)(C)C(C)(C)C` (stereo not given in full): the composite z-score in experiment [1] is -0.502; in experiment [2] it was -0.0173; in experiment [3], -0.221; in experiment [4], -0.0337; in [5], -1.9; in [6] it was -0.596. For the same molecule, the composite z-score in experiment [7] was -0.415; in experiment [9], -0.686; in experiment [10], -0.0994; in [11], -0.295; in [15], 0.368; in [17] it was -0.376. The composite z-score in experiment [18] was 0.451; in [19], -0.979; in experiment [20], -0.265. Further, the z-score is -0.591 (inactive) in [8]; -2.4 (inactive) in experiment [12]; -21.2 (active) in experiment [13]; -1.8 (inactive) in experiment [14]; -0.558 (inactive) in experiment [16].

(Values after PubChem BioAssay.)
